In PubChem BioAssay AID540333 (Southern Research Specialized Biocontainment Screening …, 2011) one finds CPE inhibition data, which are given here for 29 compounds.

Screen size: about 10,000 compounds; about 320 (3.2%) were called active. The sample holds actives, similar compounds and a random draw of the others, so the mix is not that of the screen. Unmarked numbers belong to inactive results. No stated cut-off is given here; in the data, active means CPE inhibition mostly above about 9.1% (no sharp cut-off); inactive means mostly below about 7.2%.

This assay in a line: Dengue virus cytopathic effect inhibitors, cell-based, CPE readout, HTS (AID 540333). To be noted: Dengue virus CPE inhibition in host cells, at 20 µM; active compounds read high.
For `CCCCn1c(N)c(NCCC)c(=O)[nH]c1=O`, the CPE inhibition entry is “inactive”.

For the compound `COc1ccc(NCc2ccc([N+](=O)[O-])s2)c(OC)c1`, the CPE inhibition was 11.8% (active).

In the case of `Clc1ccc(C2[C@H]3CN(CC4CCCCC4)[C@H](c4ccccc4)C34CC2(c2ccccc2)C4)cn1` (some centres undefined), the CPE inhibition was 4.18%.

Take `CNC(=O)CSc1nnc(SCCC(=O)O)s1`: the CPE inhibition is 0.415%.

As for `CCC(C)NC(=S)N1CCN(C(c2ccccc2)c2ccccc2)CC1` (centres undefined), the CPE inhibition is 11% (active).

On to `Cc1ccc(CNC(=O)c2ccc3c(c2)S(=O)(=O)c2ccccc2C3=O)o1`, for which the CPE inhibition entry was “inactive”.

For the compound `Nc1nonc1C(=O)NCCNS(=O)(=O)c1ccc(F)cc1`, the CPE inhibition entry was “inactive”.

For `O=C(NCc1ccccc1)C1=C[C@@H](C2CCCCC2)C[C@@H](OCCCCO)O1`, the CPE inhibition was 2.12%.

Consider `Cc1nn(-c2ccccc2)c(N2CCCC2)c1/C=N/NC(=O)c1ccccc1O`, for which the CPE inhibition result is “inactive”.

For `O=C(OC(C(=O)Nc1ccc(Cl)c(C(F)(F)F)c1)c1ccccc1)C1=COCCO1` (centres undefined), the CPE inhibition was 16.4% (active).

In the case of `Cc1c(C#N)c(N)nc2c3c(sc12)NC(=O)CC3c1ccc(Cl)cc1` (centres undefined), the CPE inhibition is 0.18%.

In the case of `Clc1ccc2nc(-c3ccncc3)cc(-c3ccccc3)c2c1`, the CPE inhibition is 2.25%.

`O=S(=O)(c1ccc2ccccc2c1)N1CCN(C(=S)Nc2ccc(F)cc2)CC1`: the CPE inhibition was 26.1% (active).

For the compound `CCCCn1c(SCc2nc3ccccc3s2)nc2ccccc2c1=O`, the CPE inhibition entry was “inactive”.

In the case of `COc1nccnc1NS(=O)(=O)c1ccc(NC(=S)NC(=O)c2ccccc2)cc1`, the CPE inhibition result was “inactive”.

Turning to `O=C(N/N=C/c1cccc(O)c1)c1ccc(COc2ccccc2Br)cc1`, the CPE inhibition is 3.17%.

On to `Cc1cccc(CN2CCc3c(OCC(=O)N4CCCc5ccccc54)cccc3C2=O)c1`, for which the CPE inhibition was 4.05%.

As to `O=C(CSc1nc2ccccc2n1S(=O)(=O)c1cccc([N+](=O)[O-])c1)NCc1cccs1`, the CPE inhibition was 0.11%.

For `CCN1CCS/C1=C/C=C/C1=[N+](CC)CCS1`, the CPE inhibition was 0.14%.

Regarding `Cn1cnnc1SC1c2cccc3cccc(c23)C1NS(=O)(=O)c1ccccc1` (centres undefined), the CPE inhibition is 0.485%.

In the case of `C#CCN(C(=O)Nc1ccccc1)c1ccccc1`, the CPE inhibition result was “inactive”.

As to `COc1cc(/C=N/NC(=O)C2COc3ccccc3O2)cc(OC)c1OC` (centres undefined), the CPE inhibition result was “inactive”.

Turning to `CCC(=O)c1ccc(-c2ccccc2)cc1`, the CPE inhibition result was “inactive”.

On to `O=C(NNc1ccccc1Cl)C(O)(c1cccc(C(F)(F)F)c1)c1cccc(C(F)(F)F)c1`, for which the CPE inhibition was 20.4% (active).

Take `CCCn1c(SCC(=O)N2N=C3/C(=C/c4ccc(OC)cc4)CCCC3C2c2ccc(OC)cc2)n[nH]c1=O` (centres undefined): the CPE inhibition is 10.2% (active).

Consider `COc1ccc(-c2nc3ccccn3c2/N=C/c2ccc(OC)c(OC)c2)cc1O`, for which the CPE inhibition is 0.31%.

With `COc1ccc(N(C(=O)C2COc3ccccc3O2)C(C(=O)NC2CCCCC2)c2ccccc2)cc1OC` (centres undefined), the CPE inhibition is 4.27%.

`Nc1cc(Cl)ccc1C(=O)OCC(=O)NC(=O)NCc1ccccc1`: the CPE inhibition was 19.5% (active).

In the case of `CCCc1nc2c(c(=O)c3ccccc3n2C)c(=O)n1C1CCCCCC1`, the CPE inhibition entry is “inactive”.
